Laboratory results reported in PubChem BioAssay AID1159580 (chemical genetic matrix, 2015).
The whole screen tested about 5,500 compounds, of which about 2,000 (36%) were called active. Another 18% or so got no clear call; they are omitted. Rule as the data show it: active = normalized growth mostly below about 0.91 (no sharp cut-off); inconclusive = no clear call, values can overlap the other calls; inactive = mostly above about 0.92. The list shows a part of the results.

Experiment: chemical genetic growth profiling, strain panel (AID 1159580);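 also: tested at 20 µM; growth read once vehicle control cultures reached saturation at 30 °C; 1 = growth at the plate median or of vehicle wells; lower values mean less growth of the strain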
Conditions: S. cerevisiae deletion strains, growth OD

Measured: normalized growth

Nc1ncnc2c1ncn2[C@@H]1O[C@H](COP(=O)(O)OP(=O)(O)OP(=O)(O)OP(=O)(O)OC[C@@H]2O[C@H](n3cnc4c(N)ncnc43)C(O)[C@@H]2O)[C@H](O)C1O (stereo partly drawn)
inactive: locus YAL013W, strain DEP1, stronger effect = lower value 1 | locus YAL040C, strain CLN3, stronger effect = lower value 1.01 | locus YCL061C, strain MRC1 (second series), stronger effect = lower value 0.992 | locus YDR363W, strain ESC2, stronger effect = lower value 1.04 | locus YER002W, strain NOP16, stronger effect = lower value 1.03 | locus YGR229C, strain SMI1, stronger effect = lower value 1.03 | locus YMR307W, strain GAS1, stronger effect = lower value 1.03 | locus YNL153C, strain GIM3, stronger effect = lower value 0.993 | locus YNL175C, strain NOP13, stronger effect = lower value 0.997 | locus YNL197C, strain WHI3, stronger effect = lower value 0.974 | locus YNL224C, strain SQS1, stronger effect = lower value 1 | locus YOR083W, strain WHI5 (second series), stronger effect = lower value 0.996 | locus YPL241C, strain CIN2, stronger effect = lower value 0.999
